PubChem BioAssay (EPA / NIEHS)
Results filed as inconclusive are left out. Activity calls are given as the source filed them. How the source made its calls, unless noted: active means hit-call score of the fitted dose curve at least 0.9, where 1 is the maximum; inconclusive means response in the unintended direction; inactive means score below 0.9.

Key:
[1] = STM_H9_CystineISnorm_perc: Stemina devTOX quickPredict H9 human embryonic stem cell (hESC)-based Assay for Cystine (CYSS) Metabolite Biomarker, Normalized (AID 2283713; active means hit-call score of the fitted dose curve at least 0.9, where 1 is the maximum; inactive means score below 0.9)
Procedure, shortened: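 Secreted cystine was measured by UPLC-HRMS in H9 hESC medium after 72h compound exposure with 24-hourly replenishment. Values are standard-normalized areas relative to 0.1% DMSO.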

[2] = STM_H9_OrnCyssISnorm_ratio: Stemina devTOX quickPredict H9 human embryonic stem cell (hESC)-based Assay for Ornithine (ORN):Cystine (CYSS) Ratio (AID 2283714)
Procedure, shortened: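 Undifferentiated H9 hESCs were exposed to compound for 72h with media and chemical replaced every 24h. Final 24-h conditioned media were deproteinized and analysed by UPLC-HRMS. ORN and CYSS peak areas were normalized to C13 internal standards and the ratio taken versus 0.1% DMSO.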

[3] = CEETOX_H295R_MTT_cell_viability: Viability Assessment in the CeeTox HT-H295R MTT Assay (AID 2283718; active means hit-call score of the fitted dose curve at least 0.9, where 1 is the maximum; inactive means score below 0.9;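 on AC50: curve fitted both ways so AC50 may mark viability loss or gain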)
Procedure, shortened: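 H295R cells prestimulated 48 h with 10 uM forskolin, then exposed 48 h to test chemical (0.1% DMSO final). Viability by MTT (0.5 mg/ml, 4 h, 37 C), absorbance 570/650 nm; percent change versus DMSO, bidirectional fit.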

[4] = Tanguay_ZF_120hpf_ActivityScore_legacy: (Legacy) Oregon State University Tanguay Lab 120 Hour Post-fertilization zebrafish Assay Score for Activity (AID 2283742)
Procedure, shortened: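 Tropical 5D wild-type zebrafish embryos, dechorionated with pronase at 4 hpf, were exposed singly from 6 hpf to 120 hpf statically at 28C in 0.64% DMSO. Malformations and mortality were scored as binary by brightfield, with the activity score combining 18 morphology components.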

[5] = ACEA_AR_agonist_AUC_viability: ACEA Biosciences xCELLigence Real-Time Cell Analysis on Androgen Receptor Agonism for Viability (AID 2283775);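 on AC50: viability read 80 hours after compound addition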
Procedure, shortened: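 Read-out is area under the impedance curve at 80 h post-dose in 22Rv1 cells, with DMSO as baseline and signal loss taken as reduced viability. Compounds ran in duplicate from 100 uM final.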

[6] = ACEA_AR_antagonist_AUC_viability: ACEA Biosciences xCELLigence Real-Time Cell Analysis on Androgen Receptor Antagonism for Viability (AID 2283776);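 further: 22Rv1 human prostate cancer cells growing on impedance electrode plates; area under impedance growth curve at 80 h after dosing as viability; hits lower the growth signal relative to DMSO meaning cytotoxicity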
Procedure, shortened: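 Viability endpoint from label-free cell-index monitoring: 22Rv1 cultures treated with an eight-point 1:4 dilution series starting at 100 uM final, AUC at 80 h fitted against DMSO.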

[7] = molecular target: Luciferin 4-monooxygenase (Photinus pyralis) (UniProt P08659); assay: CCTE_Simmons_QuantiLum_inhib_2: CCTE's Firefly Luciferase Inhibition Assay, Simmons Lab (AID 2283767);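 on AC50: potency for inhibitors that lower luciferase luminescence relative to DMSO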
Procedure, shortened: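 Counter-screen for nonspecific enzyme inhibition: purified firefly luciferase incubated 30 min at 37C with chemicals up to 87.5 uM final, then luminescence measured after luciferin/dATP injection; activity fitted against DMSO baseline.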

Chain of Luciferin 4-monooxygenase (Photinus pyralis) (P08659 whole entry, looked up): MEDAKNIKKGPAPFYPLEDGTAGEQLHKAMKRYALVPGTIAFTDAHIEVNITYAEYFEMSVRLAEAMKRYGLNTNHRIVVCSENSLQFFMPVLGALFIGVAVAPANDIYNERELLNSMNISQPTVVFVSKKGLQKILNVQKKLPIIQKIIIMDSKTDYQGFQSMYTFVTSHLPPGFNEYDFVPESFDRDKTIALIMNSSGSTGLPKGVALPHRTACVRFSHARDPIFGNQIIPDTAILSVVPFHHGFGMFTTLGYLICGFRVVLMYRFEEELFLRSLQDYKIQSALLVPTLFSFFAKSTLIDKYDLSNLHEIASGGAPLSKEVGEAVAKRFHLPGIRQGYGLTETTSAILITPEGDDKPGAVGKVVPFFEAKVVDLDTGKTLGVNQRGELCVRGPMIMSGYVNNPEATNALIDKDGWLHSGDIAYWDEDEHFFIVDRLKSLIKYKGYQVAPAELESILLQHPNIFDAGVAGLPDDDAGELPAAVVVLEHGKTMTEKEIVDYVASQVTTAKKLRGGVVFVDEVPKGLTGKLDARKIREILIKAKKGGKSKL

O=C(O)CN(CC(=O)O)CC(=O)O
AC50 [1]: 14.8 µM (active) | AC50 [2]: 13 µM (active) | outcome [3]: inactive | outcome [4]: inactive | outcome [5]: inactive | outcome [6]: inactive

CC(C)OC(=O)C(C)(C)Oc1ccc(C(=O)c2ccc(Cl)cc2)cc1
outcome [1]: inactive | outcome [4]: inactive | AC50 [5]: 35.4 µM (active) | AC50 [6]: 41.2 µM (active)

CCC(C)N(C)C(=O)c1cc2ccccc2c(-c2ccccc2Cl)n1 (centres undefined)
outcome [1]: inactive | outcome [3]: inactive | outcome [4]: inactive | AC50 [5]: 45.7 µM (active) | AC50 [6]: 40.9 µM (active)

Cc1ccc(C(C)(C)C)c(O)c1
outcome [1]: inactive | AC50 [2]: 15 µM (active) | outcome [4]: inactive | outcome [7]: inactive | outcome [5]: inactive | outcome [6]: inactive

Cc1cc(Cc2ccc(N)c(C)c2)ccc1N
outcome [1]: inactive | outcome [2]: inactive | outcome [3]: inactive | outcome [4]: inactive | outcome [7]: inactive | outcome [5]: inactive | outcome [6]: inactive

CC(=O)[C@@]1(O)CC[C@H]2[C@@H]3CCC4=CC(=O)CC[C@]4(C)[C@H]3CC[C@@]21C
AC50 [1]: 80 µM (active) | AC50 [2]: 73.4 µM (active) | outcome [3]: inactive | outcome [4]: inactive | outcome [6]: inactive

Cc1cn([C@H]2C=C[C@@H](CO)O2)c(=O)[nH]c1=O
outcome [1]: inactive | outcome [2]: inactive | outcome [4]: inactive | outcome [5]: inactive | AC50 [6]: 19.7 µM (active)

Nc1nc(=S)c2[nH]cnc2[nH]1
AC50 [1]: 2.13 µM (active) | AC50 [2]: 2.97 µM (active) | AC50 [3]: 2.52 µM (active) | outcome [4]: inactive | AC50 [7]: 11.2 µM (active) | AC50 [5]: 0.655 µM (active) | AC50 [6]: 0.212 µM (active)

O=C1NC(=O)C(c2ccccc2)(c2ccccc2)N1
outcome [1]: inactive | outcome [2]: inactive | outcome [4]: inactive | AC50 [5]: 33.6 µM (active) | AC50 [6]: 28.7 µM (active)

O=C(Oc1ccccc1)c1cccc(C(=O)Oc2ccccc2)c1
outcome [1]: inactive | outcome [3]: inactive | outcome [4]: inactive | outcome [6]: inactive
